Screening results as filed in PubChem.
A selection: hits, their analogues and other compounds. The true share with any hit is near 11%.
WT yeast gro inh – growth inhibition of WT yeast, mitochondrial fusion screen | mitochondrial fusion phenotypic screen, WT strain | inhibition, % at 10 µM | actives 2.1% (n = 190,000) | AID 1362; in the data active = inhibition above about 58%; tested in S. cerevisiae
INS promoter inh – TRM-6 insulin promoter activity inhibition; actives 0.9% (n = 130,000); TRM-6 cells (human fetal islet line), insulin promoter-eGFP reporter, imaging; reporter expression induced with tamoxifen; AID 1273; inhibition, % at 2 µM;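 active = inhibition above the mean plus 3 SD, with well images judged a real hit on visual review, cut at about 60% in these data, passing the limit was not always enough; inconclusive = inhibition over the cutoff but images rejected on review; inactive = inhibition not above the cutoff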
Lmaj promast – inhibitors of Leishmania major promastigote growth; Leishmania major promastigotes, resazurin fluorescence viability; inhibition, % at 10 µM; actives 9% (n = 200,000); in the data active = inhibition above about 50%;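 also: promastigotes grown with compound for 44 hours at 28 °C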
Autophagy HCS – autophagy modulation, high-content screen; actives 0.98% (n = 190,000); calls only at 10 µM (by protocol); MEF GFP-LC3 puncta imaging; test concentration mostly 10 µM; AID 463193;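 active = percentage of spot-positive cells more than 3 SD above its plate mean, without a fluorescence outlier flag or 80% toxicity; inconclusive = no clear call, values can overlap the other calls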;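 also: spot-positive cell cutoff set from DMSO-treated cells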
Insulin prom up – MIN6 insulin promoter up-regulation. MIN6 insulin promoter-GFP reporter, high-content imaging; hits give high values. z-score at 5 µM. actives 0.3% (n = 190,000);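 active = z-score above 3 at 5 µM with at least 500 cells counted in the well; inconclusive = wells under 500 cells, flagged as cytotoxic or low count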
Starred values were filed as active, the others as inactive; i = inactive; u = inconclusive; x = no result shown; + = active, no number.

SMILES	WT yeast gro inh	INS promoter inh	Lmaj promast	Autophagy HCS	Insulin prom up
Cn1c(=O)c2c(nc(CN3CCN(CCO)CC3)n2Cc2cccc3ccccc23)n(C)c1=O	-4	9	99*	i	-0.39
O=C(CCCCn1c(=O)[nH]c2ccccc2c1=O)N1CCN(c2cccc(C(F)(F)F)c2)CC1	13	x	82*	i	-1.2
O=C(O)C1CCCN1S(=O)(=O)c1ccc2[nH]c(=O)c(=O)[nH]c2c1 (stereo unspecified)	-2	-59	-3	i	x
CCOC(=O)c1c(C)oc2c1c(CN1CCN(C(=O)OCC)CC1)c(O)c1ccccc12	31	-10	29	i	-0.08
N=c1n(CCN2CCCCC2)c2ccccc2n1CC(O)c1cccc(Br)c1 (stereo unspecified)	-6	-7	100*	i	x
O=C(C1CCOCC1)N1CCC(CO)(CCc2ccccc2)CC1	6	x	-8	i	0.29
COc1cc2[nH]c(=O)n(CCCCCC(=O)NCCc3c[nH]c4ccccc34)c(=O)c2cc1OC	28	67*	0	i	x
O=C(c1cccc([N+](=O)[O-])c1)c1ccccn1	x	x	x	x	0.27
O=C(NNC(=O)C1CCN(Cc2cccc(F)c2)CC1)c1cccs1	2	46	-7	i	-0.14
CCOC(=O)C1CCN(c2ncnc3c2[nH]c2cccc(OC)c23)CC1	17	0	73*	i	-0.13
Cc1ccnc2nc(C(=O)OCC(=O)Nc3ccccc3C(C)(C)C)nn12	-14	43	-2	i	-0.02
CC1(C)C2CCC1(CS(=O)(=O)Nc1ccc(S(=O)(=O)N3CCCC3)cc1)C(=O)C2 (stereo unspecified)	5	-3	50*	i	0.16
CSc1sc(C(=O)NNC(C)=O)c2c1C=CCC2	x	x	x	x	0.17
CCOC(=O)c1ccc(Oc2c(C)oc3c(CN4CCN(C)CC4)c(O)ccc3c2=O)cc1	29	15	100*	i	-0.5
CCc1ccc(CNC(=O)C2CCN(S(=O)(=O)N3CCC4(CC3)OCCO4)CC2)cc1	-5	50	-3	i	0.34
Fc1cccc2sc(Nc3nnc(-c4ccccc4)o3)nc12	5	x	83*	i	x
Cc1cccnc1NC(=S)Nc1ccc(F)cc1F	5	x	-3	i	0.28
COc1ccc(-n2nc(C(C)=O)c(=O)[nH]c2=O)cc1	-15	38	-10	i	-0.1
COc1ccccc1-c1c(C(F)(F)F)oc2cc(OCC(=O)Nc3cc(C)ccc3C)ccc2c1=O	10	x	-5	i	-0.07
CCN(CC)S(=O)(=O)c1ccc2oc(C(=O)NCC3COc4ccccc4O3)c(C)c2c1 (stereo unspecified)	7	-16	43	+	-3
COCCCNCCOCCOc1ccccc1-c1ccccc1	-7	-62	49	i	-0.19
O=C(c1ccc(Cl)c(Cl)c1)N1CCC(O)(CN2CCOCC2)CC1	-1	44	79*	i	0.17
CCCc1c(C)c2ccccc2[nH]c1=O	-1	-10	8	i	1.2
CC(CCc1ccccc1)NCC(O)c1ccc(O)c(C(N)=O)c1 (stereo unspecified)	6	45	84*	i	x
O=C(NC1CCCCC1)N1CCN(Cc2ccco2)CC1	11	x	-1	i	-0.42
SMILES	WT yeast gro inh	INS promoter inh	Lmaj promast	Autophagy HCS	Insulin prom up
C[N+](C)(C)C/C=C1/COCO1	-10	x	-1	i	1.1
CCCc1cc(=O)n2c([nH]c3ccccc32)c1C#N	25	-7	25	i	0.02
COc1cccc(NC(=O)Cc2cccs2)c1	-16	0	-6	i	-0.11
CC(=O)N(c1ccccc1)C1CCCC1	-14	-60	-5	i	0.07
CC(C)c1ccc(NC(=S)NCc2cccs2)cc1	67*	-13	5	i	0.1
Cc1ccc(S(=O)(=O)CC(c2ccccc2)N2CCCCC2)cc1 (stereo unspecified)	1	x	6	i	-0.38
CSc1cccc(CN2CCN(CCc3ccccc3)C(CCO)C2)c1 (stereo unspecified)	-1	x	88*	i	-0.23
CCCn1nnc(NC(=S)NC(=O)c2ccc(-c3ccc(Br)cc3)o2)n1	x	x	x	x	0.3
O=C(CSc1nc2c(c(=O)n1-c1ccccc1)SCC2)NCC1CCCO1 (stereo unspecified)	x	x	x	x	-1.2
CCN1CCc2c(sc(NC(=O)Nc3ccc(Cl)c(Cl)c3)c2C(N)=O)C1	77*	-208	50	u	x
COc1ccc(-c2nnc(SCCC(=O)O)n2-c2ccccc2)cc1	0	-486	0	i	0.73
COCCCNCCOc1cc(C(C)C)ccc1C	-1	-4	91*	i	0.16
O=C(/C=C/c1ccccc1)N1CCN(c2c(Cl)cccc2[N+](=O)[O-])CC1	48	x	35	i	-0.15
CCOc1ccc(/C=N/NC(=O)c2ccc(Cn3cc([N+](=O)[O-])cn3)o2)cc1	13	-17	1	i	1.2
Cc1cc(C(=O)Nn2c(C3CCCCC3)nc3ccccc3c2=O)ccc1[N+](=O)[O-]	74*	13	13	i	-0.77
CCOC(=O)C1=C(C)NC(C)=C(C(=O)OCC)C1C(=O)OCC(=O)c1ccc2c(c1)OCCO2	-25	x	65*	i	-1
O=[N+]([O-])c1ccc(N/N=C\c2ccccc2OCc2ccccc2)cc1	-4	-27	53*	+	2.4
COc1ccc(OC)c(C2C(C(=O)c3ccccc3)=C(C)Nc3nc4ccccc4n32)c1 (stereo unspecified)	-7	-33	79*	i	1.1
COc1ccc2[nH]c(C)c(CCNC(=S)Nc3cccc(C)c3C)c2c1	18	-2	61*	i	1.3
COc1ccc(NS(=O)(=O)c2ccc(S(=O)(=O)N3CCOCC3)cc2)cc1	-1	x	-4	i	0.54
COc1ccc(C(c2nnnn2C2CCCC2)N2CCC(C)CC2)c(OC)c1 (stereo unspecified)	26	14	99*	i	-1.4
CC(C)c1cc(C(N)=O)c(NC(=O)C2CCC2)s1	-7	81*	5	i	x
CCSc1nnc(NC(=O)COc2ccc3ccccc3c2)s1	84*	13	-9	i	0.03
CNC(=O)C(=O)NCCCN1CCOCC1	-6	-12	-4	i	0.1
CC(=O)Oc1c(Cl)cc(Cl)cc1/C=C/c1ccc2ccccc2n1	83*	-17	8	i	-0.35
CCOC(=O)c1cc2occc2n1Cc1c(F)cccc1Cl	2	-43	-5	i	-0.42
CCCn1ncc(CN2CCN(CCc3ccccc3)C(CCO)C2)c1C (stereo unspecified)	3	x	60*	i	0.64
Cc1cc(-c2ccn[nH]2)c(C)s1	5	x	-3	i	-1
